Source: the supplement of paper PMC3545927
The other results are listed elsewhere or left out. No count for the full screen is at hand.

Target: furin, P09958
Experiment: furin cleavage Z-score vs untreated control; higher = more cleavage, active = 3.5 or more, inactive = 1 or less, 8 variable residues between constant flanks
Procedure, shortened: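 Purified furin digested bead-held 8-mer peptide–cDNA fusions at 1:10 enzyme:substrate in 0.01 ml of 50 mM HEPES pH 7.5 with CaCl2 and NaCl for 7.5, 15 or 30 min. The cleavage Z-score compares sequencing counts of released DNA with furin-free reactions on a log scale, with lowess adjustment and median absolute deviation scaling.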

Sequence of furin, P09958 (P09958 whole entry): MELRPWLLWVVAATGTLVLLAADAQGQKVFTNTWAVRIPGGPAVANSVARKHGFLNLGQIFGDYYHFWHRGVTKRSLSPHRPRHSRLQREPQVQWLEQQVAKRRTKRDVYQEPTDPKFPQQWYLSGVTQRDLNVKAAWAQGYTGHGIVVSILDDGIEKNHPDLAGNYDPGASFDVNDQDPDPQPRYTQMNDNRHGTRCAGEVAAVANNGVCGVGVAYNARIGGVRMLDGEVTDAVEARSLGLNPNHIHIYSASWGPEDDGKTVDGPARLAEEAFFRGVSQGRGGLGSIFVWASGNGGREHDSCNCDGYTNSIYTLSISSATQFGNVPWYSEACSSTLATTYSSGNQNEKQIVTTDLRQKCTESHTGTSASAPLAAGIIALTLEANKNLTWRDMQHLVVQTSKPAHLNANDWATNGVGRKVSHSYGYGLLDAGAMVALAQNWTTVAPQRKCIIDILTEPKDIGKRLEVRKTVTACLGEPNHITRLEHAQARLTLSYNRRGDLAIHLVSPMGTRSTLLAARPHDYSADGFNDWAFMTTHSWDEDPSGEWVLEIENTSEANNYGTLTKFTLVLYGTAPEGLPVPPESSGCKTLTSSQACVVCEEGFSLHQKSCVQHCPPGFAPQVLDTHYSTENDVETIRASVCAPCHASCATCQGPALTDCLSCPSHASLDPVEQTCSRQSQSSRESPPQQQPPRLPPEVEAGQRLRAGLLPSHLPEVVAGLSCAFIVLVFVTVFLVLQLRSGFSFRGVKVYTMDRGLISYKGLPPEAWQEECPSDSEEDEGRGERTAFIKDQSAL

B1: HC2564 (peptide)
chain: CASTPCSAHIAGNASASA
- furin cleavage Z-score (7.5 min): -0.152 (inactive)
- furin cleavage Z-score (15 min): -1.03 (inactive)
- furin cleavage Z-score (30 min): -0.677 (inactive)

B2: HC582 (peptide)
chain: CALWWLQYFLAGNASASA
- furin cleavage Z-score (7.5 min): -0.496 (inactive)
- furin cleavage Z-score (15 min): -0.768 (inactive)
- furin cleavage Z-score (30 min): -1.19 (inactive)

B3: HC132 (peptide)
chain: CAEVVDSTWVAGNASASA
- furin cleavage Z-score (7.5 min): -0.25 (inactive)
- furin cleavage Z-score (15 min): 1.14
- furin cleavage Z-score (30 min): -1.05 (inactive)

B4: HC52 (peptide)
chain: CATTPDSGSWAGNASASA
- furin cleavage Z-score (7.5 min): -0.899 (inactive)
- furin cleavage Z-score (15 min): -0.656 (inactive)
- furin cleavage Z-score (30 min): -0.757 (inactive)

B5: FS-1091 (peptide)
chain: CASTPRSKRLAGNASASA
- furin cleavage Z-score (7.5 min): 3.77 (active)
- furin cleavage Z-score (15 min): 6.77 (active)
- furin cleavage Z-score (30 min): 5.46 (active)

B6: FS-1429 (peptide)
chain: CAVLEESKRLAGNASASA
- furin cleavage Z-score (7.5 min): -0.217 (inactive)
- furin cleavage Z-score (15 min): -1.55 (inactive)
- furin cleavage Z-score (30 min): -0.503 (inactive)

B7: FS-31 (peptide)
chain: CAHTWREKRLAGNASASA
- furin cleavage Z-score (7.5 min): 1.05
- furin cleavage Z-score (15 min): 0.418 (inactive)
- furin cleavage Z-score (30 min): 0.0913 (inactive)

B8: HC2534 (peptide)
chain: CASTPCSKHLAGNASASA
- furin cleavage Z-score (7.5 min): 1
- furin cleavage Z-score (15 min): -1.62 (inactive)
- furin cleavage Z-score (30 min): 0.302 (inactive)

B9: HC2553 (peptide)
chain: CASTPCSARLAGNASASA
- furin cleavage Z-score (7.5 min): 0.576 (inactive)
- furin cleavage Z-score (15 min): 0.581 (inactive)
- furin cleavage Z-score (30 min): -0.498 (inactive)

B10: FS-886 (peptide)
chain: CATTYRSKRLAGNASASA
- furin cleavage Z-score (7.5 min): 8.78 (active)
- furin cleavage Z-score (15 min): 10.5 (active)
- furin cleavage Z-score (30 min): 9.12 (active)

B11: HC2202 (peptide)
chain: CAEVQTSTWVAGNASASA
- furin cleavage Z-score (7.5 min): 0.816 (inactive)
- furin cleavage Z-score (15 min): 1.29
- furin cleavage Z-score (30 min): 1.14

B12: FS-3058 (peptide)
chain: CARRPRFKDIAGNASASA
- furin cleavage Z-score (7.5 min): 0.143 (inactive)
- furin cleavage Z-score (15 min): -0.201 (inactive)
- furin cleavage Z-score (30 min): 0.618 (inactive)

B13: FS-3064 (peptide)
chain: CARRRRPERVAGNASASA
- furin cleavage Z-score (7.5 min): 0.335 (inactive)
- furin cleavage Z-score (15 min): 0.809 (inactive)
- furin cleavage Z-score (30 min): 1.19

B14: FS-495 (peptide)
chain: CARRRRPERGAGNASASA
- furin cleavage Z-score (7.5 min): 1.03
- furin cleavage Z-score (15 min): 0.676 (inactive)
- furin cleavage Z-score (30 min): 1.87

B15: FS-1480 (peptide)
chain: CARRPRPRREAGNASASA
- furin cleavage Z-score (7.5 min): 8.98 (active)
- furin cleavage Z-score (15 min): 9.92 (active)
- furin cleavage Z-score (30 min): 8.21 (active)

B16: FS-1404 (peptide)
chain: CARRRRPRREAGNASASA
- furin cleavage Z-score (7.5 min): 7.83 (active)
- furin cleavage Z-score (15 min): 8.28 (active)
- furin cleavage Z-score (30 min): 6.14 (active)

B17: HC1289 (peptide)
chain: CADPLVAEEDAGNASASA
- furin cleavage Z-score (7.5 min): -0.0204 (inactive)
- furin cleavage Z-score (15 min): -0.956 (inactive)
- furin cleavage Z-score (30 min): -0.261 (inactive)

B18: FS-122 (peptide)
chain: CADPLRPRREAGNASASA
- furin cleavage Z-score (7.5 min): 5.53 (active)
- furin cleavage Z-score (15 min): 5.14 (active)
- furin cleavage Z-score (30 min): 4.87 (active)

B19: HC1092 (peptide)
chain: CALVAFKIMSAGNASASA
- furin cleavage Z-score (7.5 min): -0.725 (inactive)
- furin cleavage Z-score (15 min): -0.454 (inactive)
- furin cleavage Z-score (30 min): -0.368 (inactive)

B20: FS-1286 (peptide)
chain: CASSSRRRRSAGNASASA
- furin cleavage Z-score (7.5 min): 9.8 (active)
- furin cleavage Z-score (15 min): 8.59 (active)
- furin cleavage Z-score (30 min): 7.58 (active)

B21: FS-1285 (peptide)
chain: CASSREKRRSAGNASASA
- furin cleavage Z-score (7.5 min): 0.453 (inactive)
- furin cleavage Z-score (15 min): 0.575 (inactive)
- furin cleavage Z-score (30 min): 2.39

B22: FS-1615 (peptide)
chain: CASSSRRSRSAGNASASA
- furin cleavage Z-score (7.5 min): 7.43 (active)
- furin cleavage Z-score (15 min): 8.67 (active)
- furin cleavage Z-score (30 min): 6.73 (active)

B23: FS-216 (peptide)
chain: CAAPSRRSRSAGNASASA
- furin cleavage Z-score (7.5 min): 9.21 (active)
- furin cleavage Z-score (15 min): 8.84 (active)
- furin cleavage Z-score (30 min): 7.91 (active)

B24: FS-174 (peptide)
chain: CAKHSRRRRSAGNASASA
- furin cleavage Z-score (7.5 min): 10.9 (active)
- furin cleavage Z-score (15 min): 10.7 (active)
- furin cleavage Z-score (30 min): 6.68 (active)

B25: HC1733 (peptide)
chain: CAMEECSRHLAGNASASA
- furin cleavage Z-score (7.5 min): 0.727 (inactive)
- furin cleavage Z-score (15 min): 0.671 (inactive)
- furin cleavage Z-score (30 min): 1.88

B26: HC632 (peptide)
chain: CAALTGTYVYAGNASASA
- furin cleavage Z-score (7.5 min): 1.19
- furin cleavage Z-score (15 min): -0.31 (inactive)
- furin cleavage Z-score (30 min): -0.691 (inactive)

B27: HC1312 (peptide)
chain: CAKPDYEPPVAGNASASA
- furin cleavage Z-score (7.5 min): 0.808 (inactive)
- furin cleavage Z-score (15 min): -0.123 (inactive)
- furin cleavage Z-score (30 min): 0.46 (inactive)

B28: HC2369 (peptide)
chain: CAEVPCHYPSAGNASASA
- furin cleavage Z-score (7.5 min): 0.223 (inactive)
- furin cleavage Z-score (15 min): 1.34
- furin cleavage Z-score (30 min): 1.34
